Test results taken from the supplement of paper PMC6555819.

Legend:
Assay in all cases: PBM binding z-score (relative to random genomic background probes); higher = stronger binding; sequences stand for … in GC…GCGATTGACAGCGTAGAATGAAGG
[1] = system: PPARg:RXRa DBDmut IVT, anti-RXR (DBD mutation: RXRa K156A/R161A, NR concentration 270 nM, RXRa partner concentration 90 nM)
Procedure, shortened: (§1)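 The probes on custom Agilent 4×180K protein-binding microarrays were double-stranded, with 34-nt variable regions bearing direct-repeat seeds, single-nucleotide variants, half-site ablations and random human genomic background sequences. Incubation lasted 1 h with ligand-free nuclear receptor dimers in PBS pH 7.4, 2% milk, 0.02% Triton X-100, 1 mM DTT, 0.2 mg/mL BSA and 0.4 mg/ml salmon testes DNA. Antibodies against each partner (one per run) detected bound dimers, and fluorescence scans were regression-normalized. Binding z-scores take the random background probes as reference.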

[2] = system: PPARg:RXRa IVT, anti-PPARg (NR concentration 270 nM, RXRa partner concentration 90 nM)
Procedure, shortened: as §1

[3] = system: PPARg DBDmut:RXRa IVT, anti-PPARg (DBD mutation: PPARg1 K132A/R137A, NR concentration 270 nM, RXRa partner concentration 90 nM)
Procedure, shortened: as §1

[4] = system: PPARg DBDmut IVT, anti-PPARg (DBD mutation: PPARg1 K132A/R137A, NR concentration 270 nM)
Procedure, shortened: as §1

[5] = system: PPARg homodimer (NR concentration 180 nM)
Procedure, shortened: as §1

[6] = system: PXR:RXRa (NR concentration 270 nM, RXRa partner concentration 90 nM)
Procedure, shortened: as §1

[7] = system: PXR homodimer (NR concentration 270 nM)
Procedure, shortened: as §1

[8] = system: RARa:RXR (NR concentration 270 nM, RXRa partner concentration 90 nM)
Procedure, shortened: as §1

[9] = system: RARa homodimer (NR concentration 270 nM)
Procedure, shortened: as §1

[10] = system: RARb:RXRa (NR concentration 270 nM, RXRa partner concentration 90 nM)
Procedure, shortened: as §1

[11] = system: RARb homodimer (NR concentration 270 nM)
Procedure, shortened: as §1

[12] = system: RARg:RXRa (NR concentration 270 nM, RXRa partner concentration 90 nM)
Procedure, shortened: as §1

[13] = system: RARg homodimer (NR concentration 270 nM)
Procedure, shortened: as §1

[14] = system: RXRa DBDmut IVT, anti-RXR (DBD mutation: RXRa K156A/R161A, NR concentration 90 nM)
Procedure, shortened: as §1

[15] = system: RXRa homodimer (NR concentration 180 nM)
Procedure, shortened: as §1

[16] = system: THRa:RXRa (NR concentration 90 nM, RXRa partner concentration 90 nM)
Procedure, shortened: as §1

[17] = system: THRa homodimer (NR concentration 90 nM)
Procedure, shortened: as §1

[18] = system: VDR homodimer (NR concentration 270 nM)
Procedure, shortened: as §1

Sequence	PBM binding z-score [1]	PBM binding z-score [2]	PBM binding z-score [3]	PBM binding z-score [4]	PBM binding z-score [5]	PBM binding z-score [6]	PBM binding z-score [7]	PBM binding z-score [8]	PBM binding z-score [9]	PBM binding z-score [10]	PBM binding z-score [11]	PBM binding z-score [12]	PBM binding z-score [13]	PBM binding z-score [14]	PBM binding z-score [15]	PBM binding z-score [16]	PBM binding z-score [17]	PBM binding z-score [18]
TGTCAAAGTTCAAATGTAACGTAAGTATCCACAC	0.32	4.15	1.72	2.11	2.82	5.13	4.03	3.93	2.08	5.02	3.94	5.53	5.93	4.69	5.3	2.16	-0.283	4.11
CCGACTAGGGCAGAAAGGTTACCATACCATCCGG	2.95	2.6	-0.185	-0.946	1.12	1.24	-0.00781	1.86	0.161	2.24	2.4	1.99	1.91	-0.271	1.92	1.21	-0.493	-0.0974
CCTAGTTGGTCAAGGTCACTCACGCTATAGGTAC	2.34	3.16	0.496	1.05	3.66	3.73	2.8	3.58	2.53	4	4.26	4.06	4.75	2.1	3.76	3.83	3.83	3.53
GCAGTCAGGTGAAACGCAGGTAACTCAGGGTGGC	1.84	0.996	-0.763	-0.908	-0.83	-0.443	-0.701	0.159	-1.13	1.03	0.205	0.634	0.376	-0.235	0.237	1.8	0.308	-0.682
ATATGTAAGTTAGCTGGGGTCATTCAGACTAGGC	0.965	1.4	0.49	0.596	1.64	5.82	6.58	5.31	0.998	2.47	3.29	3.58	2.19	1.95	5.13	4.31	3.21	4.9
TAGCCTAGGTCATGGGTCAGTATACCACGCGAAC	1.91	4.28	1.25	0.834	2.55	2.92	0.237	4.22	0.889	4.1	3.88	5.09	5.02	0.71	4.72	3.51	1.65	1.29
ACTAGTTGGTCAGCTGATGTCACACACAATTCGG	1.1	0.986	0.46	0.51	0.558	0.361	-0.542	0.497	0.341	0.995	1.06	0.65	1.08	0.494	0.485	1.29	0.161	0.144
TCGAGTAGGTTACCTATGGGGCATTCAGCTTTCT	2.71	2.51	-0.176	-0.57	-0.445	0.0182	-0.655	0.469	-0.643	0.753	0.279	1.39	0.398	0.211	0.571	0.16	-0.89	-0.367
CCTTACGGGTCACTGACAGGTTATTGCATTTGGA	3.48	3.61	0.525	0.563	2.74	3.89	0.344	4.51	0.71	4.04	3.24	5.55	4.57	1.94	5.07	2.92	0.504	1.45
GCGACTGGGGCTTCAGCAGGTTACCATAACTTAA	0.693	0.216	-0.978	-1.13	0.227	-0.117	-0.245	0.339	-0.857	-0.108	0.521	-0.404	-0.463	-0.297	0.00147	0.733	-0.0641	-0.284
GCTCGGAGGACAAGGGCAGAGCTTTGTCCGTAGA	-0.664	-0.527	-1.1	-1.88	-0.96	-0.518	-0.927	-0.516	-1.17	1.4	0.567	-0.153	0.628	-0.927	-0.428	0.387	-0.399	-0.558
TAGCATAGGTCATTCAGGGGCCAGTATAGAAAGC	1.02	2.08	0.638	0.381	5.69	4.14	0.0442	5.79	1.25	4.4	3.72	7.38	5.09	1.83	5.02	3.87	-0.317	0.876
AATACAGGATCATCGTAGGCCAGAGTACGCACAG	-0.0409	0.414	0.728	0.381	0.342	0.111	0.257	0.723	0.87	0.16	0.484	0.381	0.569	0.155	0.54	1.59	-0.259	0.692
CGTCCGAGGTCAGCAGGTCAGTGAAAGCGACGTG	3.37	4.16	0.747	0.472	4.76	4.43	0.531	5.55	1.59	5.15	4.89	6.81	7.31	2.99	6.26	4.09	2.53	2.44
TCTTGTAGATCAGCAGGTTAAGAAAGCTGGCCAA	1.47	0.491	0.15	0.117	-0.272	0.155	-0.284	0.351	-0.421	0.213	-0.155	-0.199	-0.355	0.476	0.261	-0.0256	-0.621	-0.371
ACTATTAGTTGACTTCGGGCAACCGATACGACGC	-0.0241	0.38	0.985	0.939	0.728	0.138	0.00546	0.411	0.245	0.417	0.558	0.37	0.691	0.225	0.42	1.06	0.256	0.371

Sequence	PBM binding z-score [1]	PBM binding z-score [2]	PBM binding z-score [3]	PBM binding z-score [4]	PBM binding z-score [5]	PBM binding z-score [6]	PBM binding z-score [7]	PBM binding z-score [8]	PBM binding z-score [9]	PBM binding z-score [10]	PBM binding z-score [11]	PBM binding z-score [12]	PBM binding z-score [13]	PBM binding z-score [14]	PBM binding z-score [15]	PBM binding z-score [16]	PBM binding z-score [17]	PBM binding z-score [18]
TCATATAGGTAATACAGGTGGAAGTCGGCATCTA	4.03	2.31	1.36	0.905	0.801	0.571	0.602	0.763	1.5	0.515	0.159	0.56	0.449	1.5	1.31	0.353	0.0491	0.547
TCTCGTAGATCAACAGGAGGTTAAGAAAGATCGA	1.41	0.00538	0.397	-0.0394	0.0333	0.901	-0.13	1.21	0.12	0.48	0.63	0.917	0.145	0.538	1.01	0.902	-0.325	-0.382
CGAACGAGGGCATGAGTTGATAGGAAATGCCGAT	2.5	1.68	-1.02	-0.376	0.547	0.35	0.349	0.4	-0.46	1.88	0.511	1.1	1.71	2.4	0.923	1.07	-0.419	1.41
CATACAGGGTCAGCTAGGCCAGAGTCGGGACGGC	1.33	2.55	0.623	0.297	2.62	2.15	-0.0453	3.26	0.539	4.13	3.18	4.42	4.67	2.13	4.21	3.08	0.802	1.31
TCTGCTAGGTCAACCATGGTCAGCTAATCTGCTA	4.75	4.6	-0.545	-0.0168	1.65	2.47	-0.872	2.3	-0.434	4.21	3.53	4.4	5.7	1.05	3.24	3.78	1.03	-0.484
TCTCGGAGGACACGAAAGGTCAGACCTCGACATC	1.73	1.54	0.0109	-0.512	2.48	4.1	0.547	4.15	1.09	4.28	4.65	4.84	5.27	1.39	4.1	3.73	1.55	1.14
CGTCCCAGGTCAAGGTCAGTGAAAGAGACTCGAA	2.24	3.62	0.134	-0.571	3.49	4.05	1.33	4.43	2.12	5.02	4.62	5.74	6.29	2.55	5.19	4.18	3.61	2.6
ATGTGTAGGTTATCGGGTCATTCAGTTTGCGCAT	4.63	5.37	1.53	2.39	3.67	4.09	9.38	4.11	2.56	2.75	3.35	3.59	2.67	1.75	3.57	3.57	3.71	3.91
CGTCCAAAGTCAGCAGGTCAGTGAAAGCGACGTG	0.261	0.191	-0.441	-1.08	0.985	0.594	-0.2	0.951	-0.229	2.05	2.43	1.31	1.5	0.597	0.851	1.05	0.291	0.0938
GCGACTGCGGCAAAGCAGGTTACCATAAGGTTGG	-0.386	-0.26	-0.756	-1.23	-0.726	-0.186	-0.666	0.143	-1.11	-0.06	0.0926	-0.183	-0.487	-0.499	-0.0388	0.953	-0.402	-0.315
TCTTGTAGATCAGCAAGTTAAGAAAGCTGGCCAA	1.5	0.0775	0.0136	-0.449	-0.907	-0.095	-0.549	-0.2	-0.451	-0.472	-0.5	-0.41	-0.827	0.54	-0.136	-0.47	-1.04	-0.456
CAAACTAGGTCACGAAAAGTCAAAGTCGAATGAC	8	9.2	4.41	4.13	2.52	2.27	0.426	3.44	0.939	4.58	3.38	4.82	5.38	1.53	3.85	3.35	1.25	0.644
TAGCCTAGGGCATGGGCCAGTATACCACGCGAAC	-0.924	0.59	-0.344	-0.519	-0.284	-0.477	-0.557	0.0195	-0.519	1.33	0.79	0.484	0.834	-1.24	0.135	-0.0791	0.0268	-0.21
ATACCAAGGTGATCGCGAGGTCGTTGATACTAAC	0.441	1.35	0.0109	0.101	0.588	3.17	1.13	1.84	-0.462	1.24	1.51	2.37	0.886	0.551	1.42	3.11	1.61	2.67
CCTTACAGGTCACTCCAGGTTATAGCATCGGAGT	4.37	4.23	0.516	0.777	2.41	4.74	0.873	3.71	1.13	4.61	3.76	4.74	4.71	2.2	4.35	5.15	1.32	2.04
